# Results filed as inconclusive are left out. The source made the active and inactive calls. Calls come from the whole dose curve; as a rule, active = well fitted inhibition curve with a large enough effect in the signal ratio in the repeat runs (not every such curve was filed as active); inconclusive = weak or mixed curves, or effect the other way; inactive = no such curve, though single readings can be large or run the other way; the % refers to the signal ratio.
# Biological target: Vitamin D3 receptor (Homo sapiens) (UniProt P11473)
# Sequence (P11473 whole entry, looked up): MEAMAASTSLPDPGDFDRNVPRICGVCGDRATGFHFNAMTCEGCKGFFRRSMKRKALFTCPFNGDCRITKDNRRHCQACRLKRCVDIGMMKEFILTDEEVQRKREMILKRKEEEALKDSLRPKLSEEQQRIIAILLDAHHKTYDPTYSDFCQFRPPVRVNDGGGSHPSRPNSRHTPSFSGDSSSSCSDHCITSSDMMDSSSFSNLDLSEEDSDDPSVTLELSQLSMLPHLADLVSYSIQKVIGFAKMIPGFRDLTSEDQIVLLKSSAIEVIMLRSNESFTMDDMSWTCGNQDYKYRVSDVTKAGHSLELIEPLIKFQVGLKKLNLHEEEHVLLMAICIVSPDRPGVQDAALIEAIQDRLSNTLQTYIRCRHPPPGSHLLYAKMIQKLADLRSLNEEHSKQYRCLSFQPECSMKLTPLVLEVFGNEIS
# Assay: qHTS assay to identify small molecule antagonists of the vitamin D receptor (VDR) signaling pathway (AID 743223)
# Conditions: VDR-UAS-bla HEK293T, beta-lactamase FRET ratio, 16 h; series mostly up to 61 µM; activity change, negative = inhibition: at the top concentration
# In short: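 Beta-lactamase activity in VDR-bla cells is measured by FRET substrate fluorescence (2 h, room temperature) after cells spend 16 h at 37C with test compound and 3 nM final 1alpha,25-dihydroxyvitamin D3.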
# % is set by controls: 0 for no effect and ±100 for the full control effect.
row,Structure (SMILES),"activity change, negative = inhibition"
1,CO[Si](CCCNc1ccccc1)(OC)OC,1.23% (inactive)
2,COc1cc(-c2ccc(N=C=O)c(OC)c2)ccc1N=C=O,3.55% (inactive)
3,O=C(Oc1cccc2cccnc12)c1ccccc1,-10.6% (inactive)
4,CCC(CN)=C(c1ccccc1)c1ccccc1,-8.57% (inactive)
5,CCCCCCCCCCCCCC[P+](CCCC)(CCCC)CCCC (tested in a mixture with another compound),0.873% [at 78.8 µM] (inactive)
6,O=C1CCCCCN1SSN1CCCCCC1=O,9.47% (inactive)
7,Cc1cc(N)c(S(=O)(=O)O)cc1Cl,-4.49% [at 78.8 µM] (inactive)
8,c1ccc(CSCc2ccccc2)cc1,-1.44% (inactive)
9,CCC(N)(CO)CO,6.09% [at 78.8 µM] (inactive)
10,C=C(C)C(=O)OCC[N+](C)(C)C,5.21% (inactive)
11,Cn1cc(C(=O)[C@@H]2CCc3nc[nH]c3C2)c2ccccc21,-18.5% (inactive)
12,O=C(c1ccc(O)cc1O)c1ccc(O)cc1O,-9.97% (inactive)

# Source: PubChem BioAssay (Tox21)
